Measured values published in PubChem BioAssay (NCI).
Where “and” joins values, the source holds several entries; their conditions need not be identical. Identical values can stand only once. The panel holds about 83,000 compounds, 20% with a hit somewhere; the sample as a whole holds those more often.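 How to read the values: 0–100, growth inhibition (40 = 60% inhibited); 0, no net growth; -100 to 0, cell death (-40 = 40% of starting cells died; -100 = all dead).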 Calls of active or inactive are those of the source. Rule for the calls: active = growth percent below 10; inactive = the rest.

Tested on: MDA-MB-468 breast
Test: NCI-60 one-dose screen, 48 h (100 = growth as untreated, 0 = no growth, -100 = all killed)
Conditions: 10 µM unless noted

Row | SMILES | growth
1 | O=C(CSc1nnc2sc(Nc3cccc(Cl)c3)nn12)c1ccc(F)cc1 | 89.5% (inactive)
2 | Cc1c([N+](=O)[O-])cc(C(C)(C)C)cc1[N+](=O)[O-] | 90.6% (inactive)
3 | CCCCCCCCCCCCCCCc1cc(O)ccc1N | 70.1% (inactive) and 6.15% (active)
4 | O=C(Nc1ccc(-n2cc(-c3ccncc3)c(-c3ccc(O)c(Cl)c3)n2)cc1)c1ccc(Cl)c(Cl)c1 | 39.9% (inactive)
5 | COc1cc(NC(=O)c2cccc(-c3cc(=O)c4c(OC)c(OC)c(OC)cc4o3)c2)cc(OC)c1OC | 47.4% (inactive)
6 | CC(C)c1ccc(C(=O)OCCCl)cc1 | 111% (inactive)
7 | COc1cc(C(=O)/C=C/c2ccc3nc(-c4cc(F)cc(F)c4)sc3c2)cc(OC)c1OC | 120% (inactive)
8 | S=C=Nc1ccc2ccccc2c1 | 97.3% (inactive)
9 | OC(c1cc(C23CC4CC(CC(C4)C2)C3)nc2c(Cl)cc(Cl)cc12)C1CCCCN1 (configuration not stated) | -89.7% (active)
10 | Nc1nc2ccccc2c2c(=O)c3cc(Cl)ccc3sc12 | 21.3% (inactive)
11 | CC(C)=CCC[C@](C)(O)[C@H]1CC[C@]2(C)[C@@H]1CC[C@@H]1[C@@]3(C)Cc4nccnc4C(C)(C)[C@@H]3CC[C@]12C | 69.4% (inactive)
12 | C=C(C)[C@@H]1CC[C@]2(N=C=O)CC[C@]3(C)[C@H](CC[C@@H]4[C@@]5(C)Cc6c([nH]c7ccccc67)C(C)(C)[C@@H]5CC[C@]43C)[C@@H]12 | 92.5% (inactive)
13 | Cc1nc2sc(C(=O)Nc3cccc4ccccc34)c(N)c2cc1C(O)c1ccccc1 (configuration not stated) | 18.1% (inactive)
14 | Cc1cc(C)c(CCc2cc(C)c(C)cc2C)cc1C | 109% (inactive)
15 | O=C(CI)NCCNc1cccc2c(S(=O)(=O)O)cccc12 | 100% (inactive)
16 | COc1ccc(-c2cn[nH]c2-c2cc(OC)c(OC)c(OC)c2)cc1N | -13.3% (active) and -29.2% (active)
17 | COC(=O)/C=C/c1cc(OC(C)=O)c2c(c1)C(C(=O)OC)C(c1ccc(OC(C)=O)c(OC(C)=O)c1)O2 (configuration not stated) | 35.8% (inactive)
18 | c1ccc(Cn2cc3c(c2-c2ccccc2)CCc2cnoc2-3)cc1 | 66.5% (inactive)
19 | COc1ccc(OC)c(NC2=C(Cl)C(=O)C(C)=C(C)C2=O)c1 | -31.6% (active)

Row | SMILES | growth
20 | O=C(Nc1cc(Cl)ccc1O)c1ccc(Nc2ccnc(C(F)(F)F)c2)cc1 | 58.7% (inactive)
21 | CN1CCN(c2cc(Nc3cc(C4CC4)[nH]n3)nc(Nc3ccc(CC(=O)NCc4cccc(F)c4)cc3)n2)CC1 | 98.8% (inactive)
22 | C(=C(\C1=NCCN1)n1ccc2ccccc21)/c1ccccc1 | 96.5% (inactive)
23 | CC(C)=C(NC(=O)c1ccccc1)C(=O)O | 88.5% (inactive)
24 | COc1cccc(NC(=O)NCCNc2nccc(-c3c(-c4ccc(F)cc4)nc4sccn34)n2)c1 | 94.3% (inactive)
25 | c1ccc(Cn2nc3c(c2-c2ccccc2)-c2oncc2CC3)cc1 | 101% (inactive)
26 | N#CCc1cccc2ccccc12 | 112% (inactive)
27 | C=C(CNCCO)[C@@H]1CC[C@]2(CO)CC[C@]3(C)[C@H](CC[C@@H]4[C@@]5(C)CCC(NCCO)C(C)(C)[C@@H]5CC[C@]43C)[C@@H]12 (some centres not stated) | 51% (inactive)
28 | CN1C(=O)N(C)C2Nn3c(s/c(=C4\C(=O)N(CCc5ccccc5)c5ccccc54)c3=O)=NC21 (configuration not stated) | 39% (inactive)
29 | COc1cc(-c2nn(-c3ccc(Br)cc3)cc2C(=O)O)ccc1O | 103% (inactive)
30 | CCc1c2c(nc3ccc(OC(=O)N4CCC(N5CCCCC5)CC4)cc13)-c1cc3c(c(=O)n1C2)COC(=O)[C@]3(O)CC | -31.2% (active)
31 | Oc1ccc(CSc2nnc(-c3ccncc3)n2-c2ccccc2)c2cccnc12 | 14.2% (inactive)
32 | CCCCCCC(O)(c1ccc(F)cc1)C(CN1CCOCC1)c1ccccc1 (configuration not stated) | 28% (inactive)
33 | COc1nc2ccccc2cc1/C=[N+](\[O-])c1ccccc1 | 88.6% (inactive)
34 | CN1CCN(Cc2ccc(NC(=O)c3cncc(C#Cc4cnc(N)c5ccc(F)cc45)c3)cc2C(F)(F)F)CC1 | -34.4% (active)
35 | O=C1c2ccccc2CN1c1ccccc1 | 101% (inactive)
36 | O=C(Nc1ccc(Oc2ccc(F)cc2)c(Cl)c1)c1cccnc1 | 57.2% (inactive)
37 | COc1cc(/C=C/C(=O)c2ccc(Cl)cc2)ccc1Oc1nc(NCCO)nc(N2CCOCC2)n1 | 91.5% (inactive)
